PubChem BioAssay (EPA / NIEHS)
Inconclusive results are not listed. Active and inactive are the calls of the source. How the source made its calls, unless noted: active means hit-call score of the fitted dose curve at least 0.9, where 1 is the maximum; inconclusive means response in the unintended direction; inactive means score below 0.9.

Columns and labels:
[1] = ATG_TAL_CIS: Attagene CIS-FACTORIAL HepG2 Assay for human TAL Basal Promoter (AID 2282966; active means hit-call score of the fitted dose curve at least 0.9, where 1 is the maximum; inactive means score below 0.9;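 further: background control endpoint measuring basal TAL promoter reporter mRNA not a specific factor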); details: HepG2 Attagene cis-factorial TAL promoter reporter; actives raise or lower the signal
Outline: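 Readout: reporter mRNA, fluorescence by CE. System: HepG2, transient multi-reporter transfection, endogenous TF activity. Exposure: 24 h. Analysis: bidirectional, DMSO-normalized; background control.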

[2] = ATG_TGFb_CIS: Attagene CIS-FACTORIAL HepG2 Assay for human Transforming Growth Factor (TGF) (AID 2282967; active means hit-call score of the fitted dose curve at least 0.9, where 1 is the maximum; inactive means score below 0.9); details: HepG2 Attagene CIS TGFb reporter, mRNA transcription; actives raise or lower the signal
Outline: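 Multiplexed cis-reporter HepG2 system, 24 h treatment; mRNA induction read by fluorescence after RT-PCR and CE; DMSO negative control, bidirectional curve fitting.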

[3] = ATG_VDRE_CIS: Attagene CIS-FACTORIAL HepG2 Assay for human Vitamin D Receptor Element (VDRE) (AID 2282968; active means hit-call score of the fitted dose curve at least 0.9, where 1 is the maximum; inactive means score below 0.9); details: HepG2 VDRE cis-reporter transcription, actives raise or lower the signal
Outline: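 Cell-based multiplexed reporter format in human liver HepG2 cells, 24 h post-dose. Fluorescence from capillary electrophoresis of reporter cDNA gives the signal, with DMSO as negative control and baseline.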

[4] = target: Nuclear receptor subfamily 1 group I member 3 (Homo sapiens) (UniProt Q14994); assay: ATG_CAR_TRANS: Attagene TRANS-FACTORIAL HepG2 Assay for human Constitutive Androstane Receptor (CAR) (AID 2282969); details: HepG2 Attagene TRANS-FACTORIAL CAR reporter;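 further: activators raise reporter mRNA above DMSO so AC50 marks induction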
Chain of Nuclear receptor subfamily 1 group I member 3 (Homo sapiens) (Q14994 whole entry, looked up, the tested form may be a part): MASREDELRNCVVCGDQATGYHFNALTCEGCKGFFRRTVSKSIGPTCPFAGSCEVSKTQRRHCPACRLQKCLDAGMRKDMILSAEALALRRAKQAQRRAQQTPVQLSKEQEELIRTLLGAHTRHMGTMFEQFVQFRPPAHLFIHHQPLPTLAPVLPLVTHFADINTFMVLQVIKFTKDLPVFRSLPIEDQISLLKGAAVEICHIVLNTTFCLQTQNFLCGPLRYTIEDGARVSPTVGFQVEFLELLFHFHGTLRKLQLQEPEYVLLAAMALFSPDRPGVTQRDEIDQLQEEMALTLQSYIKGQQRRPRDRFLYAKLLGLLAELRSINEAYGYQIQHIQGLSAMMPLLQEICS
Outline: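 HepG2 cells transiently transfected with GAL4-UAS reporter units; TRANS format reads activity of exogenous chimeric NR-Gal4 protein. After 24 h dosing, reporter mRNA quantified by RT-PCR, 6-FAM labelling and capillary electrophoresis; gain of signal fitted against DMSO.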

[5] = target: X-box-binding protein 1 (Homo sapiens) (UniProt P17861); assay: ATG_Xbp1_CIS: Attagene CIS-FACTORIAL HepG2 Assay for human X-box Binding Protein 1 (XBP1) (AID 2282972; active means hit-call score of the fitted dose curve at least 0.9, where 1 is the maximum; inactive means score below 0.9); details: HepG2 XBP1 cis-element reporter, Attagene multiplex; actives raise or lower the signal
Chain of X-box-binding protein 1 (Homo sapiens) (P17861 whole entry, looked up): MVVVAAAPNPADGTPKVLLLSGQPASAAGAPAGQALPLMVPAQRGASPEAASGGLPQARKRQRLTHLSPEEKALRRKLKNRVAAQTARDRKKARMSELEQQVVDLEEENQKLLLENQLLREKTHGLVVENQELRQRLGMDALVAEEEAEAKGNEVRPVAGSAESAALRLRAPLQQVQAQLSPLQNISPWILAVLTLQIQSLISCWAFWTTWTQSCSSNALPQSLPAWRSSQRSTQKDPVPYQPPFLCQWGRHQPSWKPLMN
Outline: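 HepG2 cells transiently transfected with cis-regulated multiple reporter transcription units; endogenous transcription factor activity measured 24 hours after chemical dosing. Reporter mRNA quantified by RT-PCR, 6-FAM primer extension, HpaI digestion and capillary electrophoresis; bidirectional fitting versus DMSO.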

[6] = ATG_M_19_TRANS: Attagene TRANS-FACTORIAL HepG2 Assay for M19 Transcription Factor (Internal Marker) (AID 2282974); details: HepG2 Attagene TRANS-FACTORIAL M19 internal marker reporter
Outline: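 HepG2 transiently transfected with GAL4-UAS multiplex reporter constructs, exposed 24 h; reporter RNA quantified by RT-PCR, 6-FAM labeling, HpaI digestion and capillary electrophoresis; internal background marker fitted upward versus DMSO.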

[7] = target: Estrogen-related receptor gamma (Homo sapiens) (UniProt P62508); assay: ATG_ERRg_TRANS: Attagene TRANS-FACTORIAL HepG2 Assay for human Estrogen-Related Receptor gamma (ERRg) (AID 2282977); details: HepG2 Attagene TRANS reporter, ERRg transactivation;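 further: hits increase reporter signal over DMSO so potencies reflect activators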
Chain of Estrogen-related receptor gamma (Homo sapiens) (P62508 whole entry, looked up, the tested form may be a part): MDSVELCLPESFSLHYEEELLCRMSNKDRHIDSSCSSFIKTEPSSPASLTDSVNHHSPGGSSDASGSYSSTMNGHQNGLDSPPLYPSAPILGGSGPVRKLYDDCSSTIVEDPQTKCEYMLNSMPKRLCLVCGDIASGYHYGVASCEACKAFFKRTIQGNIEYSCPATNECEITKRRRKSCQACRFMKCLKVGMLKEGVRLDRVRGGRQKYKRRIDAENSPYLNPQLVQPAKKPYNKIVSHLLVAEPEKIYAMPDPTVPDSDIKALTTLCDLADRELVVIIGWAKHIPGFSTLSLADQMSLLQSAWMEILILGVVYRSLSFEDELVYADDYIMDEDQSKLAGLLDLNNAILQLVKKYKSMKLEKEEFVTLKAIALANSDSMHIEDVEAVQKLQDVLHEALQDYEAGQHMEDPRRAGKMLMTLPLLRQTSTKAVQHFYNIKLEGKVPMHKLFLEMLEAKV
Outline: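 HepG2 cells transiently transfected with multiplexed GAL4-UAS reporter units and chimeric NR-Gal4 constructs were exposed to test chemicals for 24 h. Reporter mRNA was measured by RT-PCR, 6-FAM primer extension, HpaI digestion and capillary electrophoresis; gain-of-signal versus DMSO.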

[8] = target: Glucocorticoid receptor (Homo sapiens) (UniProt P04150); assay: ATG_GR_TRANS: Attagene TRANS-FACTORIAL HepG2 Assay for human Glucocorticoid Receptor (GR) (AID 2282978); details: HepG2 Attagene TRANS GR reporter, mRNA transcription;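 further: activators score as hits since higher reporter transcript over DMSO is fitted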
Chain of Glucocorticoid receptor (Homo sapiens) (P04150 whole entry, looked up, the tested form may be a part): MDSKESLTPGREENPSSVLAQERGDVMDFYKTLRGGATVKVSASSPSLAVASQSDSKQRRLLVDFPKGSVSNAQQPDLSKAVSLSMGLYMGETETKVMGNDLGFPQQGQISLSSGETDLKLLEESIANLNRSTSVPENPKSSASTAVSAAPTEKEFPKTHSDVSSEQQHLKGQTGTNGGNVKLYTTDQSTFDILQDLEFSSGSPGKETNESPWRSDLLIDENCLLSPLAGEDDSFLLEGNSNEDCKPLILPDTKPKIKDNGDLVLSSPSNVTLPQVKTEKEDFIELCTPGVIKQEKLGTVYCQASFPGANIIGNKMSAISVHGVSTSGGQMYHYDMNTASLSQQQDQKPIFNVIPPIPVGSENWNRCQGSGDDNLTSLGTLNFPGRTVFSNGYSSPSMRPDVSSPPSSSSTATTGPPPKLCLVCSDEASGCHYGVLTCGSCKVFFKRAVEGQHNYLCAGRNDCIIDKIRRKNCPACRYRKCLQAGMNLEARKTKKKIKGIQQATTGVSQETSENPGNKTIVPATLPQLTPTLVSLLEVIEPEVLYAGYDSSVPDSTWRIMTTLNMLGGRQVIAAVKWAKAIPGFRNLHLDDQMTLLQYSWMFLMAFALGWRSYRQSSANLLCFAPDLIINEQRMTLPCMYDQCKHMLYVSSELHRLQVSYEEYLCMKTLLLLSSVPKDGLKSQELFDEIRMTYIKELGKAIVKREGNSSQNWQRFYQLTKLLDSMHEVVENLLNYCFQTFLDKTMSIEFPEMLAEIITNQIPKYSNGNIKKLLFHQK
Outline: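 HepG2 cells transiently transfected with GAL4-UAS reporter units and exogenous GR-Gal4 chimera, dosed 24 h. Reporter mRNA by RT-PCR, FAM labeling, HpaI digest and capillary electrophoresis; gain-of-signal fit versus DMSO.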

[9] = target: Oxysterols receptor LXR-alpha (Homo sapiens) (UniProt Q13133); assay: ATG_LXRa_TRANS: Attagene TRANS-FACTORIAL HepG2 Assay for human Liver X Receptor alpha (LXRa) (AID 2282980); details: HepG2 Attagene TRANS reporter, LXRa transactivation
Outline: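 Transient HepG2 transfectants, 24 h dosing, RT-PCR/CE mRNA reporter quantitation; gain-of-signal vs DMSO.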

[10] = target: Oxysterols receptor LXR-beta (Homo sapiens) (UniProt P55055); assay: ATG_LXRb_TRANS: Attagene TRANS-FACTORIAL HepG2 Assay for human Liver X Receptor beta (LXRb) (AID 2282981); details: HepG2 Attagene TRANS GAL4-LXRb reporter, mRNA
Chain of Oxysterols receptor LXR-beta (Homo sapiens) (P55055 whole entry, looked up, the tested form may be a part): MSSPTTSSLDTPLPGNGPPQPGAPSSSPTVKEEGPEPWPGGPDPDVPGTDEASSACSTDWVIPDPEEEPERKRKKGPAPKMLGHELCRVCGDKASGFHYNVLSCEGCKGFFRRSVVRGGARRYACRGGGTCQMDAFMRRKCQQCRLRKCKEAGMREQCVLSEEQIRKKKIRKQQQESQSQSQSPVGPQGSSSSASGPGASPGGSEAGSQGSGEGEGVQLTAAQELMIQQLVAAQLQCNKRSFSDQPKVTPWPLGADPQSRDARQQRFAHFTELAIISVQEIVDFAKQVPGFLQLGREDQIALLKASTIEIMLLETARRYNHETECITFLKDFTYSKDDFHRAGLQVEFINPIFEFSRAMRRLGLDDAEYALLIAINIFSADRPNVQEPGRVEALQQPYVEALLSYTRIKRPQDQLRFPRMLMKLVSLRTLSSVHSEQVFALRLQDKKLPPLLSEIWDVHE
Outline: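 Gain-of-signal mRNA reporter endpoint, DMSO as negative control. Transiently transfected HepG2 cells carrying the NR-Gal4 chimera and GAL4-UAS reporter units were treated 24 h; transcripts quantified by RT-PCR and capillary electrophoresis fluorescence.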

[11] = target: Hepatocyte nuclear factor 4-alpha (Homo sapiens) (UniProt P41235); assay: ATG_HNF4a_TRANS: Attagene TRANS-FACTORIAL HepG2 Assay for human Hepatocyte Nuclear Factor 4 alpha (HNF4a) (AID 2282982); details: HepG2 HNF4a transactivation reporter, mRNA readout
Chain of Hepatocyte nuclear factor 4-alpha (Homo sapiens) (P41235 whole entry, looked up, the tested form may be a part): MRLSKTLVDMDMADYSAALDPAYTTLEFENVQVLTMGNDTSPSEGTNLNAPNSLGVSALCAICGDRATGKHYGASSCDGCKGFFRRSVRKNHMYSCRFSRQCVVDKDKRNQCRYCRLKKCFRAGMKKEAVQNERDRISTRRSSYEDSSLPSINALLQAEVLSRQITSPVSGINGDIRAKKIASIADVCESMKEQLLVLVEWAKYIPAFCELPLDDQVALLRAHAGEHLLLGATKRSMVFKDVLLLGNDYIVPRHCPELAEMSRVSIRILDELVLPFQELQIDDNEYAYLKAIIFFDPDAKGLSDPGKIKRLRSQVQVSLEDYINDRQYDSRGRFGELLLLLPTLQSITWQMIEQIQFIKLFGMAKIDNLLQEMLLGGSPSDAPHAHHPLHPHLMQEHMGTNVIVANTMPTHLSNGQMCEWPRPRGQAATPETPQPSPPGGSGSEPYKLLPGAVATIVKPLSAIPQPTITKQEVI
Outline: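 Gain-of-signal mRNA induction, relative to DMSO vehicle, was read after 24 h compound treatment of HepG2 cells bearing transfected GAL4-UAS reporters. Detection used RT-PCR, 6-FAM primer extension and capillary electrophoresis.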

[12] = ATG_M_06_TRANS: Attagene TRANS-FACTORIAL HepG2 Assay for M06 Transcription Factor (Internal Marker) (AID 2282983); details: HepG2 Attagene TRANS M06 internal marker reporter
Outline: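 Measured by capillary electrophoresis of fluorescently labelled RT-PCR products, this endpoint reflects reporter mRNA in HepG2 cells harbouring exogenous NR-GAL4 reporter constructs after 24 h exposure, with DMSO as baseline.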

[13] = ATG_M_32_TRANS: Attagene TRANS-FACTORIAL HepG2 Assay for M32 Transcription Factor (Internal Marker) (AID 2282984); details: HepG2 Attagene TRANS M32 internal marker reporter;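 further: transcript level of a background control reporter unit measured by RT-PCR and capillary electrophoresis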
Outline: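 Capillary electrophoresis of 6-FAM-labelled reporter fragments gives the signal; data fitted for gain over DMSO negative control. Source: HepG2 cells bearing transient multiple reporter transcription units, 24 h exposure.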

[14] = target: Nuclear respiratory factor 1 (Homo sapiens) (UniProt Q16656); assay: ATG_NRF1_CIS: Attagene CIS-FACTORIAL HepG2 Assay for human Nuclear Respiratory Factor 1 (NRF1) Orphan Gene (AID 2282987; active means hit-call score of the fitted dose curve at least 0.9, where 1 is the maximum; inactive means score below 0.9); details: HepG2 NRF1 cis-element reporter, Attagene multiplex; actives raise or lower the signal
Chain of Nuclear respiratory factor 1 (Homo sapiens) (Q16656 whole entry, looked up): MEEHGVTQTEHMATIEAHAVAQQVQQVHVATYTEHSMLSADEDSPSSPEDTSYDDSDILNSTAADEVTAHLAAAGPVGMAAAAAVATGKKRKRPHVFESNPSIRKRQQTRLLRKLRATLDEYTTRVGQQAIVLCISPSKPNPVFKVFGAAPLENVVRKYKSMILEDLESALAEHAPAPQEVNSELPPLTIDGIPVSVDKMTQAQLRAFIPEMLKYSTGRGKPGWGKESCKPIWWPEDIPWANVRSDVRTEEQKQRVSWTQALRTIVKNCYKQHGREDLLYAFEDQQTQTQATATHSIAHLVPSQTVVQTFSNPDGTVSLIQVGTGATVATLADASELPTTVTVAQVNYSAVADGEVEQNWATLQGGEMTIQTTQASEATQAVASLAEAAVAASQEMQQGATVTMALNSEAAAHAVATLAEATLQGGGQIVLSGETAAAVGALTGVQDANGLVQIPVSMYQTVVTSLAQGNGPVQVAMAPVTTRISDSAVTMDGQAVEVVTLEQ
Outline: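 HepG2 cells transiently transfected with multiple cis-regulated reporter units, exposed 24 h. Reporter mRNAs measured by RT-PCR, fluorescent labelling, HpaI digestion and capillary electrophoresis; bidirectional fitting against DMSO.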

[15] = target: Nuclear receptor subfamily 4 group A member 2 (Homo sapiens) (UniProt P43354); assay: ATG_NURR1_TRANS: Attagene TRANS-FACTORIAL HepG2 Assay for human Nuclear Receptor Related Protein 1 (NURR1) (AID 2282985); details: HepG2 Attagene TRANS reporter, mRNA readout
Chain of Nuclear receptor subfamily 4 group A member 2 (Homo sapiens) (P43354 whole entry, looked up): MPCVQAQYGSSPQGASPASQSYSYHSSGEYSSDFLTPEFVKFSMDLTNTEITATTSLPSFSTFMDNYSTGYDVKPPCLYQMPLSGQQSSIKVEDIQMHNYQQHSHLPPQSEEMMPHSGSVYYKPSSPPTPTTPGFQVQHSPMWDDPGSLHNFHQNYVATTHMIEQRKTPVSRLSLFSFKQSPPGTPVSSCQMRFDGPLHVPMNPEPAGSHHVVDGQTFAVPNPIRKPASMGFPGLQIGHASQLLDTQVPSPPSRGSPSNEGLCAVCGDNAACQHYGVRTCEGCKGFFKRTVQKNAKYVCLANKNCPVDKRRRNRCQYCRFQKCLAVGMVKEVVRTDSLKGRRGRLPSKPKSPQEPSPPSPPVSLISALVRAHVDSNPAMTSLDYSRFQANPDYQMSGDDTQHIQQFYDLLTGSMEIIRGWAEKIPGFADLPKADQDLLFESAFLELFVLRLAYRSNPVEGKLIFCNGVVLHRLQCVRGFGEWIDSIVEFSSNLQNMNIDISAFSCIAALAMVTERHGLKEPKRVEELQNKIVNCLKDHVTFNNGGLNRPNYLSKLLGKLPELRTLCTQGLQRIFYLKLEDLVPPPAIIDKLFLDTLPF
Outline: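 HepG2 / transient MRTU transfection / 24 h compound exposure / RT-PCR + CE fluorescence of reporter mRNA / gain-of-signal vs DMSO.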

[16] = target: Transcriptional activator Myb (Homo sapiens) (UniProt P10242); assay: ATG_Myb_CIS: Attagene CIS-FACTORIAL HepG2 Assay for human Myeloblastosis (Myb) Proto-Oncogene Transcription Factor (AID 2282986; active means hit-call score of the fitted dose curve at least 0.9, where 1 is the maximum; inactive means score below 0.9); details: HepG2 Attagene CIS-FACTORIAL Myb reporter transcription; actives raise or lower the signal
Chain of Transcriptional activator Myb (Homo sapiens) (P10242 whole entry, looked up): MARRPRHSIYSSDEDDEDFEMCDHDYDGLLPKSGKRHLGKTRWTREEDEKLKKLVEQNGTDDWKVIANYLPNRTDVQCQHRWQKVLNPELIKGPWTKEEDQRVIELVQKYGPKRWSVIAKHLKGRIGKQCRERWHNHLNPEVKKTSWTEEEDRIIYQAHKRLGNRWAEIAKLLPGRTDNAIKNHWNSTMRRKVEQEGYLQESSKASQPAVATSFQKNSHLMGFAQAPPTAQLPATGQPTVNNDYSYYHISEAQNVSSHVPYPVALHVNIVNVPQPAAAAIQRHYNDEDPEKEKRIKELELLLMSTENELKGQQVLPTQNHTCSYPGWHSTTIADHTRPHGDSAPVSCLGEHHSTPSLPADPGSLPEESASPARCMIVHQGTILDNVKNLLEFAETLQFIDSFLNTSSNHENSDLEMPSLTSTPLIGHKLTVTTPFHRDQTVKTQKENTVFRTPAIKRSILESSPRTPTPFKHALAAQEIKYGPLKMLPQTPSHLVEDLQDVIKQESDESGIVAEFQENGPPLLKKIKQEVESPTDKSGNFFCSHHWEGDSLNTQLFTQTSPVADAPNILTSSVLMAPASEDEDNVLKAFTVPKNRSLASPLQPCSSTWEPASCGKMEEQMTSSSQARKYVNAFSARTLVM
Outline: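 Transiently transfected HepG2 cells carrying a multiplexed cis-promoter reporter set report endogenous Myb activity after 24 h compound exposure. Reporter mRNA is read by RT-PCR with capillary electrophoresis of fluorescent products, fitted bidirectionally against DMSO.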

[17] = target: Bile acid receptor (Homo sapiens) (UniProt Q96RI1); assay: ATG_FXR_TRANS: Attagene TRANS-FACTORIAL HepG2 Assay for Farnesoid X Receptor (FXR) (AID 2282979); details: HepG2 Attagene TRANS FXR-GAL4 reporter transcription;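 further: hits raise reporter mRNA above DMSO so AC50 marks FXR activation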
Outline: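 Chimeric FXR-GAL4 activity in transiently transfected human HepG2 liver cells is scored as induction of reporter mRNA after 24 h of dosing. Detection uses RT-PCR with fluorescent labelling and capillary electrophoresis, with DMSO serving as baseline.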

[18] = ATG_GAL4_TRANS: Attagene TRANS-FACTORIAL HepG2 Assay for GAL4 (Internal Marker) (AID 2282976); details: HepG2 Attagene TRANS GAL4 internal marker reporter
Outline: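 Fluorescence from capillary electrophoresis of labelled RT-PCR products quantifies reporter mRNA induction after 24 h dosing of HepG2 cells carrying transfected GAL4-UAS reporter transcription units. Vehicle DMSO serves as baseline.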

[19] = target: Steroid hormone receptor ERR1 (Homo sapiens) (UniProt P11474); assay: ATG_ERRa_TRANS: Attagene TRANS-FACTORIAL HepG2 Assay for human Estrogen-Related Receptor alpha (ERRa) (AID 2282971); details: HepG2 Attagene TRANS reporter, ERRa transactivation
Chain of Steroid hormone receptor ERR1 (Homo sapiens) (P11474 whole entry, looked up, the tested form may be a part): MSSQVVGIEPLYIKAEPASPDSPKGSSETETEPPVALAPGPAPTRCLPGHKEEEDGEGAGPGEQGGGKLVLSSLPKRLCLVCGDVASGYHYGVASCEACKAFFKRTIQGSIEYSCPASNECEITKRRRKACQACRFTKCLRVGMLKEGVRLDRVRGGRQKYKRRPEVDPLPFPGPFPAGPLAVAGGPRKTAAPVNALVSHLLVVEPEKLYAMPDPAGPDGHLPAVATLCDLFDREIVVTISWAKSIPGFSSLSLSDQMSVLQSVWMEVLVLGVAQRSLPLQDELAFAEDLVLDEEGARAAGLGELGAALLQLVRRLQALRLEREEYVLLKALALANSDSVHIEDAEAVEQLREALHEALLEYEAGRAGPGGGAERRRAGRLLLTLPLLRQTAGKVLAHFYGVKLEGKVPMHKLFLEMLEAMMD
Outline: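 HepG2 cells were transiently transfected with multiple GAL4-UAS reporter units, then dosed with compound for 24 h. Total RNA was reverse-transcribed, reporter cDNA PCR-amplified and fluorescently labelled, and fragments resolved by capillary electrophoresis; induction was compared with DMSO.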

[20] = target: Estrogen receptor (Homo sapiens) (UniProt P03372); assay: ATG_ERa_TRANS: Attagene TRANS-FACTORIAL HepG2 Assay for human Estrogen Receptor alpha (ERa) (AID 2282970); details: HepG2 Attagene TRANS ERa GAL4 reporter, mRNA
Outline: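 Transactivation via ERa-Gal4 chimera in HepG2; 24 hour incubation; reporter mRNA detected by fluorescence RT-PCR and capillary electrophoresis.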

Measured: AC50

O=c1[nH]nc(-c2ccc([N+](=O)[O-])o2)o1
inactive: [1] | [2] | [3] | [4] | [5] | [6] | [7] | [8] | [9] | [10] | [11] | [12] | [13] | [14]

CCN(CC#N)c1cccc(C)c1
inactive: [1] | [2] | [3] | [4] | [5] | [10] | [11] | [12] | [13] | [15] | [16] | [14]

Nc1ccc(N)c(Cl)c1
inactive: [1] | [2] | [4] | [5] | [6] | [17] | [11] | [16]
active: [3] 33.4 µM

CCO[Si](CCCN=C=O)(OCC)OCC
inactive: [1] | [2] | [3] | [4] | [5] | [6] | [18] | [10] | [12] | [13] | [15] | [16] | [14]

CC(C)(C)c1ccc(N)cc1
inactive: [1] | [2] | [3] | [4] | [19] | [5] | [6] | [18] | [7] | [13] | [15] | [16] | [14]

CNC(=S)N(C)C
inactive: [1] | [2] | [3] | [4] | [20] | [5] | [18] | [8] | [10] | [11] | [16] | [14]

Nc1ccc(N=Nc2ccccc2)c(N)n1
active: [3] 68.9 µM | [5] 70.3 µM
inactive: [1] | [2] | [4] | [6] | [9] | [10] | [11] | [13] | [15] | [16] | [14]

COc1ccc(C(Cl)=C(c2ccc(OC)cc2)c2ccc(OC)cc2)cc1
active: [3] 4.46 µM
inactive: [1] | [2] | [4] | [19] | [5] | [10] | [12] | [13] | [15] | [16] | [14]

O=c1c2ccccc2nnn1CCl
inactive: [1] | [2] | [3] | [4] | [20] | [5] | [18] | [11] | [12] | [13] | [16]

COC(=O)c1cc(Cl)ccc1[N+](=O)[O-]
inactive: [1] | [2] | [3] | [4] | [5] | [6] | [8] | [12] | [13] | [14]

C=CC(=O)NC(C)(C)CS(=O)(=O)O
inactive: [1] | [2] | [3] | [4] | [5] | [6] | [18] | [11] | [13] | [16] | [14]
